VACV mCherry inh = inhibitors of vaccinia virus infection (mCherry reporter signal) | Vaccinia virus mCherry reporter infection, fluorescence | actives 0.63% (n = 310,000) | Potency, µM (highest dose often 36.5 µM), actives largely listed as inhibitors; calls by dose curve; tested in A549 cells; also: nearly all actives have a fitted effect of over 35% in size
VACV Venus inh = inhibitors of vaccinia virus (Venus reporter); Vaccinia virus Venus reporter expression, fluorescence; Potency, µM (doses to about 36.5 µM), hits mostly inhibitors; actives 0.46% (n = 330,000); AID 720580; calls by dose curve; tested in A549 cells; also: nearly all actives have a fitted effect of over 30% in size
Marburg entry inh = blocks Marburg virus binding to or entry into cells; Marburg virus pseudotyped entry inhibition, cell reporter; Potency, µM (doses to about 37.8 µM), actives largely listed as inhibitors; actives 1.8% (n = 300,000); AID 540276; calls by dose curve; tested in HEK293 cells
HCV inhibitor = HCV inhibition | actives 3.4% (n = 340,000) | Potency, µM (top dose mostly 41.8 µM), actives largely listed as inhibitors | Huh7.5.1 HCVcc-Cre infection, luciferase reporter, 44 h; active = well fitted inhibition curve with a large enough effect; inconclusive = small, poorly fitted or top-dose-only effect, or another doubt; inactive = no such curve, though single readings can be large or run the other way
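A cell-based infection assay in which seeded cells (1,000 per well) receive test compound after 4 h, are inoculated with HCVcc-Cre at approximately 0.5 moi, and are incubated 44 h before luminescence detection.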
HCMV inh = human cytomegalovirus inhibition. actives 4.5% (n = 410,000). HFF cells, HCMV-luciferase reporter, 72 h; active compounds read low. activity change, negative = inhibition, % at 57.5 µM; in the data active = activity change below about -60%; inconclusive = no clear call, values can overlap the other calls; inactive = above about -39%
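Compounds were evaluated in HFFs infected with an HCMV luciferase reporter virus (MOI 1 PFU/cell). Luciferase in lysates collected 72 h post infection served as the replication measure.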
LASV entry inh = inhibitors of Lassa virus binding or cell entry; Lassa virus pseudotype entry inhibition, cell reporter; Potency, µM (titrated, usually from 37.9 µM), usual class: inhibitors; actives 1.2% (n = 300,000); AID 540256; calls by dose curve; tested in HEK293 cells; also: nearly all actives have a fitted effect of over 50% in size
A number is an active result; 0 = inactive; ? = inconclusive; - = no result given; + = active, no number; [ ] = remark or other dose. A selection: hits, their analogues and other compounds. The true share with any hit is near 7.8%.

SMILES	VACV mCherry inh	VACV Venus inh	Marburg entry inh	HCV inhibitor	HCMV inh	LASV entry inh
COc1cc(NC(=O)CSc2ncc(S(=O)(=O)c3ccc(Br)cc3)c(=O)[nH]2)cc(OC)c1	0	0	?	-	0	-
CC(=O)c1cn(CC(=O)Nc2ccccc2F)c2ccccc12	0	0	?	11µM	0	?
COc1ccc(NC(=O)Cn2nnc(C(=O)NCc3ccccc3)c2N)c(OC)c1	-	-	8.2µM	0	0	?
COc1cccc(Cn2c(=O)n(-c3cc(C)cc(C)c3)c(=O)c3oc4ccccc4c32)c1	0	0	-	-	0	0
CC(=O)CCC1CC(c2ccc(Cl)cc2)=NO1 (stereo not drawn)	0	0	-	2.8µM	0	-
COc1ccccc1C/C(N)=N/OC(=O)c1cccs1	0	0	11µM	?	0	10µM
CCCCCOc1c(Cl)cc(C(=O)N(Cc2ccc(C)o2)C2CCS(=O)(=O)C2)cc1Cl (stereo not drawn)	0	0	0	-	0	0
OCC1(Cc2cccc(C(F)(F)F)c2)CCN(Cc2cc(F)cc(F)c2)CC1	0	?	?	?	-62	?
Cn1cnc2c(SCc3ccccc3)ncnc21	0	0	?	0	0	?
COC(=O)c1ccc(C(=O)NC2CCCc3c2cnn3-c2ccc(C)c(C)c2)cc1 (stereo not drawn)	?	?	?	13µM	?	?
CC(C)CCn1c(Sc2nc3ccccc3o2)nc2c1c(=O)[nH]c(=O)n2C	?	?	?	?	-78	0
COc1ccccc1CCC(=O)O	0	0	-	-	-	-
CCn1cc(CN2Cc3ccccc3OC(c3ccccc3OC)C2)c(C)n1 (stereo not drawn)	0	0	-	-	-	-
CN(CC(=O)Nc1cccc(F)c1)C(=O)c1cccc(S(=O)(=O)N2CCN(c3ccccc3)CC2)c1	?	?	?	?	-77	0
OC(CN1CCCC1)c1ccccc1 (stereo not drawn)	0	0	-	-	-	-
O=C(COc1ccccc1Cl)Nc1ccc(N2CCCC2)cc1	-	-	-	?	0	-
COc1ccccc1NC(=O)CSCC(=O)N1c2ccccc2CCc2ccccc21	0	?	?	25µM	0	0
CC(=O)c1c(O)cc(O)c(C(C)=O)c1O	0	0	-	3.55µM	-	-
CCn1cnc2c(=O)oc3ccc(S(=O)(=O)N4CCN(c5cc(C)ccc5C)CC4)cc3c21	0	0	0	-	0	0
N#Cc1c(NC(=O)CSc2nnc(-c3ccncc3)n2CC2CCCO2)sc2c1CCCC2 (stereo not drawn)	0	0	0	0	-80	0
CCOC(=O)C1CCN(C(c2ccc(SC)cc2)c2c(O)cc(C)n(Cc3ccco3)c2=O)CC1 (stereo not drawn)	0	0	-	-	0	0
COc1ccc(C(=O)C2CCCN(Cc3cccn3-c3ccccn3)C2)c(OC)c1 (stereo not drawn)	?	0	?	?	-67	?
CCOC(=O)c1c(CSc2ccccc2)n(C)c2cc(Br)c(OCC(O)CNC(CO)(CO)CO)cc12 (stereo not drawn)	0	?	?	?	-63	?
CCOc1ccc(/C=N/NC(=O)c2ccccc2C)cc1CN1CC2CC(C1)c1cccc(=O)n1C2 (stereo not drawn)	0	0	0	?	0	-
O=Cc1ccc(N2Cc3ccccc3C2)cc1	0	0	1.26µM	0	0	?
SMILES	VACV mCherry inh	VACV Venus inh	Marburg entry inh	HCV inhibitor	HCMV inh	LASV entry inh
Cc1ccc(CN2CCN(CC(=O)Nc3ccc(C)c(C)c3)S2(=O)=O)cc1	0	0	-	-	+	0
Cn1cnc2c(ncn2[C@@H]2O[C@H](CO)[C@@H](O)[C@H]2O)c1=N	0	0	-	-	-	-
COCCNC(=O)C1CCCN(Cc2cccc(C#N)c2)CC1 (stereo not drawn)	0	0	-	-	-61	-
N#C/C(=C\c1c(N2CCCCC2)nc2ccccn2c1=O)C(=O)NC1CCS(=O)(=O)C1 (stereo not drawn)	0	0	0	0	0	0
Cc1ccc(Cl)cc1NC(=O)Cn1c(=O)n(CCC(=O)NCc2ccc3c(c2)OCO3)c(=O)c2sccc21	0	0	0	-	0	0
Cc1ccc(NC(=O)Cn2cc(C(=O)c3ccccc3)c3ccccc32)cc1	0	0	?	-	-91	?
CCOC(=O)[C@]12Cc3c(cc(OC)c(OC)c3OC)[C@H]1N(C(C)C)C(=O)c1cc(OC)ccc12	?	?	-	-	-100	-
COc1c2ccccc2nn1CCCCCO	-	-	-	-	0	-
Nc1nonc1-n1nnc(C(=O)N/N=C/c2ccc3c(c2)OCO3)c1-c1ccccc1	0	0	0	?	-69.7	-
COC(=O)c1cc(CNC(=O)c2cccc(F)c2)cc(NC(=O)c2ccccc2OC)c1	0	0	-	-	-	-
Cc1ccc(NNC(=O)c2ccno2)cc1Cl	-	-	-	11.2µM	0	-
Cc1ccc(NC(=O)c2ccc(Cl)c(S(=O)(=O)N3CCCCCC3)c2)nc1	0	0	0	?	-68	0
COc1ccc(S[C@@H]2C[C@@H](C(=O)Nc3ccc4nccnc4c3)N(C3Cc4ccccc4C3)C2)cc1	0	0	-	-	-	-
Cc1cccn2c(=O)c(/C=C(\C#N)C(=O)NC3CCS(=O)(=O)C3)c(Oc3ccc(F)cc3)nc12 (stereo not drawn)	0	0	?	0	0	0
CCN1/C(=C\c2ccc3cc(C)ccc3[n+]2CC)Sc2cc(C)c(C)cc21	-	-	?	2.82µM	-96.7	-
O=C(Nc1ccccn1)NC1CCCCC1	0	0	?	0	0	0
O=C(Nc1cccc(C(=O)N2CCCCC2)c1)C1CCC1	0	0	-	0	0	-
C/C(=N/Oc1nc(C)cc(C)n1)c1ccc(Cl)cc1Cl	-	0	0	0	-61	0
O=S(=O)(c1ccc(S(=O)(=O)N2CCN(Cc3ccccc3)CC2)cc1)N1CCOCC1	-	-	0	-	-	-
CC(NC(=O)Nc1cccc([N+](=O)[O-])c1)(C(F)(F)F)C(F)(F)F	?	?	?	0	-93	?
Cc1ccccc1-n1ncc2c(SCC(=O)NCc3cccs3)ncnc21	0	?	?	22µM	0	?
CCn1nc(-c2ccccc2)c(-c2ccccc2)c(C(=O)Nc2nc(C)c(C(C)=O)s2)c1=O	0	0	0	-	0	0
CC(=O)[C@H]1CC[C@H]2[C@@H]3C=CC4=CC(=O)CC[C@@]4(C)[C@@H]3CC[C@]12C	0	?	-	0.56µM	0	-
O=C(Nc1ccc(Cl)c(S(=O)(=O)N2CCCCC2)c1)c1ccncc1	0	0	?	8.9µM	-77	0
Cc1ccccc1C(=O)N1CCN(c2ccc(NC(=O)c3ccco3)cc2)CC1	0	0	?	0	0	0
SMILES	VACV mCherry inh	VACV Venus inh	Marburg entry inh	HCV inhibitor	HCMV inh	LASV entry inh
CCCCOc1ccc(C(=O)C(CN2CCOCC2)c2ccccc2)cc1 (stereo not drawn)	16µM	?	?	?	-107	?
CCNC(=S)N1CCN(c2nc(-c3ccc(F)cc3)cs2)CC1	-	-	-	?	-61	-
O=C(CCCN1C(=O)/C(=C\c2cccs2)SC1=S)NNC(=O)c1ccncc1	0	0	0	0	-61	?
COC(=O)C(NC(=O)OCc1ccccc1)(c1ccc(Br)cc1)C(Nc1ccccc1)c1ccccc1 (stereo not drawn)	-	-	-	-	0	-
Cc1[nH]c2c(F)cccc2c1CC(=O)NCCN1Cc2ccccc2OC(C)C1 (stereo not drawn)	0	0	-	-	-	-
CC(C)CCOc1ccc(CC(=O)NO)cc1	0	0	-	-	-	-
O=c1oc2ccccc2cc1-c1nc2ccccc2o1	-	-	0	0	0	0
CCC(=O)NC(c1ccc(OC)cc1)c1c(O)ccc2ccccc12 (stereo not drawn)	0	0	-	0	0	-
COc1ccc(/C=C/C(=O)N2CC(C)OC(C)C2)cc1OC (stereo not drawn)	-	-	-	0	0	-
